In the first assay the test system is Epidermal growth factor receptor (Homo sapiens), P00533 [L858R,T790M]. As to conditions: at 1 µM.
Chain of Epidermal growth factor receptor (Homo sapiens), P00533 [L858R,T790M] (P00533 whole entry T790M/L858R, looked up): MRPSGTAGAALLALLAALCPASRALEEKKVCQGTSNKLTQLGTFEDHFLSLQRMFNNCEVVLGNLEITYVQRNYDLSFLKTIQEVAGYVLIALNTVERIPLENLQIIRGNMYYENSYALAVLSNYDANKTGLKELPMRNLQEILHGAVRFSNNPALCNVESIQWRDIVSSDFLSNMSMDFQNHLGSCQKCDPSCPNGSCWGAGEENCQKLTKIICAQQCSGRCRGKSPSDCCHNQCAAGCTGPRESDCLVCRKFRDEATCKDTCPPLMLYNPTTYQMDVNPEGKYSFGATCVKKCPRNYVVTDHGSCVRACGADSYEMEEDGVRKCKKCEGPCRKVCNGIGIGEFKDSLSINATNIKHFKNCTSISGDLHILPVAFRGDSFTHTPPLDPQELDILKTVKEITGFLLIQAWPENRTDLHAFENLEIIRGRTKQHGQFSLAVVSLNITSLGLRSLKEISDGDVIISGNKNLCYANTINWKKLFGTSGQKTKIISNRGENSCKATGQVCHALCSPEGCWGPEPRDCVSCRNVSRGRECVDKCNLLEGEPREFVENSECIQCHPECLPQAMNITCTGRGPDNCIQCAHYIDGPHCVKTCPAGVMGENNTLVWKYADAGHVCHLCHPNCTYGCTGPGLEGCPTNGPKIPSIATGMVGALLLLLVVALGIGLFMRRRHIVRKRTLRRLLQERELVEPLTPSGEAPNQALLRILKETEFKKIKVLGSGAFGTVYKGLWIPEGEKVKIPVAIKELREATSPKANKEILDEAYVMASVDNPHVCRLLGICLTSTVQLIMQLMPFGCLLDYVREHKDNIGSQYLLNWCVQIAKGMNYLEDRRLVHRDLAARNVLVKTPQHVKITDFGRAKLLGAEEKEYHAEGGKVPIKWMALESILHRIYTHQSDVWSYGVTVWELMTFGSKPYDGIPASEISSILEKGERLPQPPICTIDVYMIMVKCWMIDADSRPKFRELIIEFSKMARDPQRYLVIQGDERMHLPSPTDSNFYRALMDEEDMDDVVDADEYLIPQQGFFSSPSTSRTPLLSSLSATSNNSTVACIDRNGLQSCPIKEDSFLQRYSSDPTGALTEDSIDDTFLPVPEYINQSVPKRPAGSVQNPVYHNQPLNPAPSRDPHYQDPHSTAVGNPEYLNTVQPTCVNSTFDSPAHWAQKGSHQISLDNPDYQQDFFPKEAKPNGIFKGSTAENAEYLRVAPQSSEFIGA
What is called inhibition is the relative decrease from the control value, in per cent. For the compound `CCS(=O)(=O)c1ccc(OC)c(Nc2ncc(-c3cccc(OC)c3)o2)c1`, the inhibition turned out to be 0.18%.
On the same count and under the same terms, then `COc1cc2ncn(-c3cc(OCc4ccccc4S(C)(=O)=O)c(C#N)s3)c2cc1OC`, with 62.5%; and `OCc1ccc(-c2nc(-c3ccccn3)c(-c3ccc4c(c3)OCO4)[nH]2)cc1`, with 0.26%.
The same measure, in the same setting: as for `COc1cc(/C=N/Nc2ncnc3c2cnn3C(C)C)ccc1O`, the figure is 2.31%; as for `Nc1nccc(-c2c(-c3ccc(F)cc3)nn3cc(C(F)(F)F)ccc23)n1`, 1.18%.
The same measure, in the same setting: as for `CN(C)CCCn1c(-c2nonc2N)nc2cnccc21`, the figure is 3.5%; as for `COc1cc(Nc2nccc(-c3cnn4ncccc34)n2)cc(OC)c1`, 15.8%.
As to `NS(=O)(=O)c1cccc(-c2cc3ccncc3cc2OCc2ccccc2)c1`, the inhibition turned out to be 0.67%.
Still for that read-out and setting: then `CN1CCN(C(=O)c2ccc(NC(=O)Nc3ccc(N(C)c4ccnc(Nc5ccc(CS(C)(=O)=O)cc5)n4)cc3)cc2)CC1`, with 2.86%; and `Cc1ccc2c(c1)/C(=N/Nc1ccc(S(N)(=O)=O)cc1)C(=O)N2`, with -2.96%; and `Cc1ccc(NC(=O)CC2CC2)cc1-c1ccc(C(=O)NCC2CC2)cc1`, with 0.35%.
The same measure, in the same setting: as for `CN(c1ccc(NC(=O)Nc2ccc(OC(F)(F)F)cc2)cc1)c1ccnc(Nc2cccc(S(N)(=O)=O)c2)n1`, the figure is 2.24%; as for `C[C@@H](Oc1cc(-n2cnc3ccc(OC[C@@H](O)CO)cc32)sc1C(N)=O)c1ccccc1Cl`, -0.33%; as for `Cc1ccc(C(=O)NC2CC2)cc1-c1ccc2[nH]ncc2c1`, -5.63%.
On the same count and under the same terms, as for `COc1ccc(-c2nn3ncccc3c2-c2ccnc(Nc3cccc(C(F)(F)F)c3)n2)cc1`, the figure is 7.35%; as for `CC(C)c1ccc2c(c1)NC(=O)/C2=N/Nc1ccc(S(N)(=O)=O)cc1`, -2.16%; as for `NS(=O)(=O)c1ccc(NC=C2C(=O)Nc3ccc4ncsc4c32)cc1`, 9.63%.
As for `C[C@@H](Oc1cc(-n2cnc3ccc(OCC4CCN(C)CC4)cc32)sc1C(N)=O)c1ccccc1C(F)(F)F`, the inhibition was 18.6%.
Same read-out and setting: then `Cc1ccc(Nc2ccnc(Nc3cccc(C(N)=O)c3)n2)cc1O`, with 5.38%; and `CCS(=O)(=O)c1ccc(OC)c(Nc2nccc(N(C)c3ccc4c(C)n[nH]c4c3)n2)c1`, with 4.47%.
The same measure, in the same setting: then `COC(=O)Nc1nc2cc(Oc3ccc(NC(=O)Nc4cccc(Br)c4)cc3)ccc2[nH]1`, with -0.25%.
Same read-out and setting: as for `CC(C)c1ccc(Nc2nccc(-c3cnn4ncccc34)n2)cc1`, the figure is 2.24%.
As for `NS(=O)(=O)c1ccc(N/N=C2\C(=O)Nc3ccc(Cl)cc32)cc1`, the inhibition worked out at 2.78%.
On the same count and under the same terms, then `COc1cccc(-n2ncc3c(N/N=C/c4ccc(C)cc4)ncnc32)c1`, with 2.55%; and `CCn1c(-c2nonc2N)nc2ccc(F)cc21`, with 6.82%.
Still for that read-out and setting: then `COc1cc2ncnc(Nc3ccc4c(cnn4Cc4ccccc4)c3)c2cc1OC`, with 3.09%.
As to `Cc1cc(-c2ccccn2)cc(C)c1/C=C/c1cncc(-c2nn[nH]n2)c1`, the inhibition is 3.4%.
In the case of `CS(=O)(=O)Nc1cccc(-c2ccc3c(NC(=O)C4CC4)n[nH]c3c2)c1`, the inhibition was -1.6%.
Still for that read-out and setting: then `O=C1Nc2ccc(-c3cccnc3)cc2C1=Cc1cc(Br)c(O)c(Br)c1`, with 5.14%.

The target in a further assay is Ephrin type-A receptor 2 (Homo sapiens) (UniProt P29317). As to conditions: at 0.1 µM.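 Also: reported values are mean percent inhibition of EPHA2.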
Chain of Ephrin type-A receptor 2 (Homo sapiens) (P29317 whole entry): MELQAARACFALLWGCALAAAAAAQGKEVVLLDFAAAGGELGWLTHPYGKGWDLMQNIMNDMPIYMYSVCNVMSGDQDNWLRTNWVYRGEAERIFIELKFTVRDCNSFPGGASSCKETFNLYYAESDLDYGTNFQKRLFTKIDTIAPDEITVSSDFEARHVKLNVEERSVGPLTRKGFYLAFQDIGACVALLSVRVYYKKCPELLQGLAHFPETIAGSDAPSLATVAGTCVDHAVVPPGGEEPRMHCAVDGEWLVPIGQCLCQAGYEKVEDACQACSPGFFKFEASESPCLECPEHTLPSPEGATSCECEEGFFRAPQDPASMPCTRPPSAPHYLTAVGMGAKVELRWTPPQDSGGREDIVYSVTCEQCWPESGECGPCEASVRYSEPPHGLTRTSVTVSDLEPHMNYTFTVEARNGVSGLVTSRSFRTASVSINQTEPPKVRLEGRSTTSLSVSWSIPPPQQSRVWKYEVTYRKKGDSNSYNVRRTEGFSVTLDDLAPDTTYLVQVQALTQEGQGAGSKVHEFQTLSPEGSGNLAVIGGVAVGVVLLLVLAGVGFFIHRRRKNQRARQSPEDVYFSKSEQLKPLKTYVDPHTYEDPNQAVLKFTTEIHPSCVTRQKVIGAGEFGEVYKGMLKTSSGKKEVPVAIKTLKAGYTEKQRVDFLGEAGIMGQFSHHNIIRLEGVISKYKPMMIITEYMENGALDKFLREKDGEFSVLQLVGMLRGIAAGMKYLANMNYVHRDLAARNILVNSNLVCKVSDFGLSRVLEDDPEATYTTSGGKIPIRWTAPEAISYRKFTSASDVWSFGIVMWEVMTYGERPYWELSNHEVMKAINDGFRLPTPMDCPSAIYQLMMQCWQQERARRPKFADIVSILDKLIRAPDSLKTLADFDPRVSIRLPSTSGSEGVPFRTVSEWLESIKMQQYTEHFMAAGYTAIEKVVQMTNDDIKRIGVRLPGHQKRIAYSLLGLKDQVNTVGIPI
With `CN(C)C(=O)O[C@H]1CN[C@H](C#Cc2cc3ncnc(Nc4ccc(OCc5cccc(F)c5)c(Cl)c4)c3s2)C1`, the inhibition was -0.69%.
Still for that read-out and setting: then `CCS(=O)(=O)c1ccc(OC)c(Nc2ncc(-c3cccc(OC)c3)o2)c1`, with 3.67%; and `COc1cc2ncn(-c3cc(OCc4ccccc4S(C)(=O)=O)c(C#N)s3)c2cc1OC`, with 9.06%; and `[O-][S+]1CCN(Cc2ccc(-c3ccc4ncnc(Nc5ccc(OCc6ccccc6)c(Cl)c5)c4c3)o2)CC1`, with -3.15%.
As to `OCc1ccc(-c2nc(-c3ccccn3)c(-c3ccc4c(c3)OCO4)[nH]2)cc1`, the inhibition turned out to be 2.78%.
Still for that read-out and setting: as for `COc1cc(/C=N/Nc2ncnc3c2cnn3C(C)C)ccc1O`, the figure is 1.56%.
On the same count and under the same terms, then `Nc1nccc(-c2c(-c3ccc(F)cc3)nn3cc(C(F)(F)F)ccc23)n1`, with 0.62%; and `CN(C)CCCn1c(-c2nonc2N)nc2cnccc21`, with 0.86%; and `COc1cc(Nc2nccc(-c3cnn4ncccc34)n2)cc(OC)c1`, with 2.66%.
Same read-out and setting: as for `NS(=O)(=O)c1cccc(-c2cc3ccncc3cc2OCc2ccccc2)c1`, the figure is 1.97%; as for `CN1CCN(C(=O)c2ccc(NC(=O)Nc3ccc(N(C)c4ccnc(Nc5ccc(CS(C)(=O)=O)cc5)n4)cc3)cc2)CC1`, 0.47%.
In the case of `Cc1ccc2c(c1)/C(=N/Nc1ccc(S(N)(=O)=O)cc1)C(=O)N2`, the inhibition is 1.34%.
Still for that read-out and setting: then `Cc1ccc(NC(=O)CC2CC2)cc1-c1ccc(C(=O)NCC2CC2)cc1`, with 0.66%; and `CN(c1ccc(NC(=O)Nc2ccc(OC(F)(F)F)cc2)cc1)c1ccnc(Nc2cccc(S(N)(=O)=O)c2)n1`, with 3.48%.
The same measure, in the same setting: then `C[C@@H](Oc1cc(-n2cnc3ccc(OC[C@@H](O)CO)cc32)sc1C(N)=O)c1ccccc1Cl`, with -4.23%; and `Cc1ccc(C(=O)NC2CC2)cc1-c1ccc2[nH]ncc2c1`, with -1.76%.
The same measure, in the same setting: as for `COc1ccc(-c2nn3ncccc3c2-c2ccnc(Nc3cccc(C(F)(F)F)c3)n2)cc1`, the figure is 0.1%; as for `CN(C)C(=O)O[C@@H]1CN[C@@H](C#Cc2cc3ncnc(Nc4ccc(OCc5cccc(F)c5)c(Cl)c4)c3s2)C1`, -0.17%.
In the case of `CC(C)c1ccc2c(c1)NC(=O)/C2=N/Nc1ccc(S(N)(=O)=O)cc1`, the inhibition was -2%.
On the same count and under the same terms, as for `NS(=O)(=O)c1ccc(NC=C2C(=O)Nc3ccc4ncsc4c32)cc1`, the figure is 2.13%; as for `C[C@@H](Oc1cc(-n2cnc3ccc(OCC4CCN(C)CC4)cc32)sc1C(N)=O)c1ccccc1C(F)(F)F`, -3.67%.
Consider `CN(C)c1cc2c(Nc3ccc4c(cnn4Cc4ccccc4)c3)ncnc2cn1`, for which the inhibition was determined as 0.12%.
The same measure, in the same setting: as for `Cc1ccc(Nc2ccnc(Nc3cccc(C(N)=O)c3)n2)cc1O`, the figure is 1.66%; as for `CCS(=O)(=O)c1ccc(OC)c(Nc2nccc(N(C)c3ccc4c(C)n[nH]c4c3)n2)c1`, 3.32%.
The same measure, in the same setting: as for `COC(=O)Nc1nc2cc(Oc3ccc(NC(=O)Nc4cccc(Br)c4)cc3)ccc2[nH]1`, the figure is 28.1%.
With `CC(C)c1ccc(Nc2nccc(-c3cnn4ncccc34)n2)cc1`, the inhibition is -0.98%.
In the case of `NS(=O)(=O)c1ccc(N/N=C2\C(=O)Nc3ccc(Cl)cc32)cc1`, the inhibition came to 1.86%.
The same measure, in the same setting: as for `COc1cccc(-n2ncc3c(N/N=C/c4ccc(C)cc4)ncnc32)c1`, the figure is 2.45%.
The same measure, in the same setting: then `CCn1c(-c2nonc2N)nc2ccc(F)cc21`, with 0.18%; and `COc1cc2ncnc(Nc3ccc4c(cnn4Cc4ccccc4)c3)c2cc1OC`, with -2.8%; and `Nc1nccc(C#Cc2cncnc2Nc2ccc(OCc3cccc(F)c3)c(Cl)c2)n1`, with 0.65%.
Still for that read-out and setting: as for `Cc1cc(-c2ccccn2)cc(C)c1/C=C/c1cncc(-c2nn[nH]n2)c1`, the figure is 0.59%; as for `CS(=O)(=O)Nc1cccc(-c2ccc3c(NC(=O)C4CC4)n[nH]c3c2)c1`, 0.19%; as for `O=C1Nc2ccc(-c3cccnc3)cc2C1=Cc1cc(Br)c(O)c(Br)c1`, 2.12%.

Source of the values: ChEMBL document CHEMBL1961873, “Compounds: GSK PKIS; Assays: Nanosyn kinase panel” (2012).
